“And” between values parts separate entries of the source, which are not always exact repeats. Identical values can stand only once. Screen size: about 5,500 compounds; about 2,000 (36%) were called active. Inconclusive results (about 18%) are left out. Rule as the data show it: active = normalized growth mostly below about 0.91 (no sharp cut-off); inconclusive = no clear call, values can overlap the other calls; inactive = mostly above about 0.92. This is one part of the list.
Experiment: chemical genetic growth profiling, strain panel (AID 1159580);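 also: tested at 20 µM; growth read once vehicle control cultures reached saturation at 30 °C; 1 = growth at the plate median or of vehicle wells; lower values mean less growth of the strain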
Conditions: S. cerevisiae deletion strains, growth OD

Measured: normalized growth

COc1cc([C@H]2Oc3cc([C@H]4Oc5cc(O)cc(O)c5C(=O)[C@@H]4O)ccc3O[C@@H]2CO)ccc1O
inactive: locus YAL013W, strain DEP1, active compounds read low 1 | locus YAL021C, strain ccr4, active compounds read low 0.987 | locus YAL026C, strain drs2, active compounds read low 1 | locus YAL030W, strain snc1, active compounds read low 1.01 | locus YBL061C, strain skt5, active compounds read low 1.01 | locus YBR009C, strain hhf1, active compounds read low 1 | locus YBR021W, strain FUR4, active compounds read low 1.06 | locus YBR023C, strain chs3, active compounds read low 1.01 | locus YBR171W, strain sec66, active compounds read low 1.02 | locus YBR229C, strain ROT2, active compounds read low 0.991 | locus YBR231C, strain swc5, active compounds read low 1.02 | locus YBR279W, strain paf1, active compounds read low 1.01 | locus YCL011C, strain gbp2, active compounds read low 1 | locus YCL016C, strain dcc1, active compounds read low 0.992 | locus YCL029C, strain bik1, active compounds read low 0.97 | locus YCL061C, strain MRC1, active compounds read low 1.01 | locus YCL069W, strain vba3, active compounds read low 1.01 | locus YCR088W, strain abp1, active compounds read low 1.01 | locus YDL005C, strain med2, active compounds read low 1.01 | locus YDL035C, strain GPR1, active compounds read low 0.987 | locus YDL040C, strain nat1, active compounds read low 1.01 | locus YDL074C, strain BRE1, active compounds read low 0.986 | locus YDL101C, strain DUN1, active compounds read low 0.989 | locus YDL134C, strain PPH21, active compounds read low 1.01 | locus YDL185W, strain tfp1, active compounds read low 0.964 | locus YDL192W, strain arf1, active compounds read low 0.97 | locus YDR001C, strain nth1, active compounds read low 1.01 | locus YDR069C, strain doa4, active compounds read low 0.998 | locus YDR101C, strain arx1, active compounds read low 0.976 | locus YDR137W, strain rgp1, active compounds read low 0.996 | locus YDR150W, strain NUM1, active compounds read low 0.969 | locus YDR159W, strain sac3, active compounds read low 0.997 | locus YDR162C, strain NBP2, active compounds read low 1.02 | locus YDR195W, strain ref2 1.02 | locus YDR297W, strain sur2, active compounds read low 1.02 | locus YDR318W, strain mcm21, active compounds read low 0.97 | locus YDR334W, strain swr1, active compounds read low 1.01 | locus YDR335W, strain msn5, active compounds read low 1 | locus YDR388W, active compounds read low 0.984 | locus YDR392W, strain spt3, active compounds read low 0.955 | locus YDR502C, strain sam2, active compounds read low 0.977 | locus YEL003W, strain gim4, active compounds read low 1.01 | locus YEL037C, strain rad23, active compounds read low 1.01 | locus YEL061C, strain CIN8 (second series), active compounds read low 1.02 | locus YEL061C, strain CIN8, active compounds read low 1 | locus YER015W, strain faa2, active compounds read low 1 | locus YER016W, strain bim1, active compounds read low 1.01 | locus YER110C, active compounds read low 0.958 | locus YER111C, strain swi4, active compounds read low 1 | locus YER155C, strain BEM2 (second series), active compounds read low 1.03 | locus YER155C, strain BEM2, active compounds read low 1.02 | locus YER167W, strain BCK2, active compounds read low 0.992 | locus YFR010W, strain ubp6, active compounds read low 0.995 | locus YGL078C, strain dbp3, active compounds read low 0.965 | locus YGL086W, strain mad1, active compounds read low 0.975 | locus YGL167C, strain pmr1, active compounds read low 1.01 | locus YGL173C, strain kem1, active compounds read low 1.01 | locus YGL227W, strain vid30, active compounds read low 1.01 | locus YGL240W, strain doc1, active compounds read low 1.03 | locus YGL248W, strain PDE1, active compounds read low 1.01 | locus YGL253W, strain hxk2, active compounds read low 0.989 | locus YGR078C, strain PAC10, active compounds read low 0.989 | locus YGR135W, strain pre9, active compounds read low 0.987 | locus YGR229C, strain SMI1, active compounds read low 1.01 | locus YGR252W, strain gcn5, active compounds read low 0.961 | locus YHR013C, strain ard1, active compounds read low 1 | locus YHR027C, strain rpn1, active compounds read low 1 | locus YHR030C, strain SLT2, active compounds read low 0.999 and 1.02 | locus YHR079C, strain IRE1 (second series), active compounds read low 0.984 | locus YHR079C, strain IRE1, active compounds read low 0.996 | locus YHR094C, strain hxt1, active compounds read low 0.971 | locus YHR129C, strain ARP1, active compounds read low 1 | locus YHR142W, strain chs7, active compounds read low 0.997 | locus YHR200W, strain rpn10, active compounds read low 0.959 | locus YIL066C, strain RNR3, active compounds read low 0.968 | locus YIL073C, strain SPO22, active compounds read low 0.906 | locus YIL125W, strain kgd1, active compounds read low 0.987 | locus YIR030C, strain dcg1, active compounds read low 0.981 | locus YJL092W, strain hpr5, active compounds read low 1.01 | locus YJL095W, strain BCK1 (second series), active compounds read low 1.02 | locus YJL095W, strain BCK1, active compounds read low 0.998 and 0.981 | locus YJL115W, strain asf1, active compounds read low 1.01 | locus YJL129C, strain trk1, active compounds read low 1.03 | locus YJL134W, strain LCB3, active compounds read low 1 | locus YJL154C, strain vps35, active compounds read low 1.01 | locus YJL164C, strain tpk1, active compounds read low 0.989 | locus YJL166W, strain qcr8, active compounds read low 1.01 | locus YJL168C, strain set2, active compounds read low 0.98 | locus YJL187C, strain SWE1 (second series), active compounds read low 0.988 | locus YJL187C, strain SWE1, active compounds read low 1.01 | locus YJR043C, strain POL32, active compounds read low 0.998 | locus YJR066W, strain TOR1, active compounds read low 0.954
